According to PubChem BioAssay AID1159580 (chemical genetic matrix, 2015):
Out of some 5,500 compounds screened, about 2,000 (36%) were called active. Inconclusive results (about 18%) are left out. No stated cut-off is given here; in the data, active means normalized growth mostly below about 0.91 (no sharp cut-off); inconclusive means no clear call, values can overlap the other calls; inactive means mostly above about 0.92. This is one part of the list.

Experiment: chemical genetic growth profiling, strain panel (AID 1159580);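 further: tested at 20 µM; growth read once vehicle control cultures reached saturation at 30 °C; 1 = growth at the plate median or of vehicle wells; lower values mean less growth of the strain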
Settings: growth OD

Measured: normalized growth

NC1C[C@H]1c1ccccc1 (some centres not stated)
inactive: S. cerevisiae deletion strains, locus YJR075W, strain HOC1, hits give low values 0.998 | S. cerevisiae deletion strains, locus YKL009W, strain mrt4, hits give low values 0.989 | S. cerevisiae deletion strains, locus YKL068W, hits give low values 0.992 | S. cerevisiae deletion strains, locus YKL085W, strain MDH1 (second series), hits give low values 0.987 | S. cerevisiae deletion strains, locus YKL085W, strain MDH1, hits give low values 0.987 | S. cerevisiae deletion strains, locus YKL160W, strain elf1, hits give low values 0.964 | S. cerevisiae deletion strains, locus YKL190W, strain CNB1, hits give low values 1.01 | S. cerevisiae deletion strains, locus YKR001C, strain vps1, hits give low values 0.98 | S. cerevisiae deletion strains, locus YKR026C, strain gcn3, hits give low values 0.984 | S. cerevisiae deletion strains, locus YKR091W, strain srl3, hits give low values 0.979 | S. cerevisiae deletion strains, locus YLL001W, strain dnm1, hits give low values 0.977 | S. cerevisiae deletion strains, locus YLL026W, hits give low values 0.996 | S. cerevisiae deletion strains, locus YLL041C, strain sdh2, hits give low values 1 | S. cerevisiae deletion strains, locus YLR027C, strain aat2, hits give low values 0.987 | S. cerevisiae deletion strains, locus YLR039C, strain RIC1, hits give low values 1.01 | S. cerevisiae deletion strains, locus YLR058C, strain SHM2, hits give low values 1.01 | S. cerevisiae deletion strains, locus YLR102C, strain apc9, hits give low values 0.985 | S. cerevisiae deletion strains, locus YLR113W, strain HOG1, hits give low values 0.981 | S. cerevisiae deletion strains, locus YLR221C, strain rsa3, hits give low values 1.01 | S. cerevisiae deletion strains, locus YLR258W, strain gsy2, hits give low values 0.981 | S. cerevisiae deletion strains, locus YLR262C, strain YPT6 (second series), hits give low values 0.974 | S. cerevisiae deletion strains, locus YLR262C, strain YPT6, hits give low values 1.03 | S. cerevisiae deletion strains, locus YLR268W, strain sec22, hits give low values 0.963 | S. cerevisiae deletion strains, locus YLR320W, strain mms22, hits give low values 1.02 | S. cerevisiae deletion strains, locus YLR330W, strain CHS5, hits give low values 1.01 | S. cerevisiae deletion strains, locus YLR342W, strain FKS1 (second series), hits give low values 0.987 | S. cerevisiae deletion strains, locus YLR342W, strain FKS1, hits give low values 0.973 | S. cerevisiae deletion strains, locus YLR357W, strain rsc2, hits give low values 0.939 | S. cerevisiae deletion strains, locus YLR370C, strain arc18, hits give low values 0.989 | S. cerevisiae deletion strains, locus YLR371W, strain rom2, hits give low values 0.972 | S. cerevisiae deletion strains, locus YLR384C, strain iki3, hits give low values 0.989 | S. cerevisiae deletion strains, locus YLR418C, strain cdc73, hits give low values 0.962 | S. cerevisiae deletion strains, locus YML016C, strain PPZ1, hits give low values 1.01 | S. cerevisiae deletion strains, locus YML032C, strain rad52, hits give low values 0.985 | S. cerevisiae deletion strains, locus YML120C, strain ndi1, hits give low values 1.01 | S. cerevisiae deletion strains, locus YML124C, strain tub3, hits give low values 0.987 | S. cerevisiae deletion strains, locus YMR058W, strain fet3, hits give low values 1 | S. cerevisiae deletion strains, locus YMR078C, strain ctf18, hits give low values 0.981 | S. cerevisiae deletion strains, locus YMR125W, strain sto1, hits give low values 0.939 | S. cerevisiae deletion strains, locus YMR129W, hits give low values 0.998 | S. cerevisiae deletion strains, locus YMR205C, strain PFK2, hits give low values 1.02 | S. cerevisiae deletion strains, locus YMR223W, strain ubp8, hits give low values 0.98 | S. cerevisiae deletion strains, locus YMR231W, strain pep5, hits give low values 0.975 | S. cerevisiae deletion strains, locus YMR263W, strain SAP30, hits give low values 1 | S. cerevisiae deletion strains, locus YMR307W, strain GAS1, hits give low values 0.945 | S. cerevisiae deletion strains, locus YNL067W, strain RPL9B, hits give low values 1.01 | S. cerevisiae deletion strains, locus YNL071W, strain lat1, hits give low values 0.984 | S. cerevisiae deletion strains, locus YNL128W, strain TEP1, hits give low values 1.02 | S. cerevisiae deletion strains, locus YNL153C, strain GIM3, hits give low values 0.989 | S. cerevisiae deletion strains, locus YNL183C, strain NPR1, hits give low values 0.933 | S. cerevisiae deletion strains, locus YNL209W, strain ssb2, hits give low values 0.977 | S. cerevisiae deletion strains, locus YNL233W, strain BNI4, hits give low values 0.993 | S. cerevisiae deletion strains, locus YNL248C, strain rpa49, hits give low values 0.929 | S. cerevisiae deletion strains, locus YNL250W, strain rad50, hits give low values 0.973 | S. cerevisiae deletion strains, locus YNL271C, strain bni1, hits give low values 0.987 | S. cerevisiae deletion strains, locus YNL298W, strain CLA4, hits give low values 0.987 | S. cerevisiae deletion strains, locus YNL307C, strain MCK1, hits give low values 0.988 | S. cerevisiae deletion strains, locus YNL322C, strain KRE1 (second series), hits give low values 0.98 | S. cerevisiae deletion strains, locus YNL322C, strain KRE1, hits give low values 1.01 | S. cerevisiae deletion strains, locus YNR049C, strain mso1, hits give low values 0.989 | S. cerevisiae deletion strains, locus YNR052C, strain pop2, hits give low values 0.995 | S. cerevisiae deletion strains, locus YOL006C, strain TOP1, hits give low values 1.05 | S. cerevisiae deletion strains, locus YOL012C, strain htz1 0.845 | S. cerevisiae deletion strains, locus YOL147C, strain pex11, hits give low values 0.983 | S. cerevisiae deletion strains, locus YOR001W, strain rrp6, hits give low values 1.02 | S. cerevisiae deletion strains, locus YOR061W, strain CKA2, hits give low values 1.01 | S. cerevisiae deletion strains, locus YOR069W, strain VPS5, hits give low values 1.01 | S. cerevisiae deletion strains, locus YOR070C, strain gyp1, hits give low values 0.992 | S. cerevisiae deletion strains, locus YOR080W, strain dia2, hits give low values 0.993 | S. cerevisiae deletion strains, locus YOR083W, strain WHI5, hits give low values 0.934 | S. cerevisiae deletion strains, locus YOR106W, strain vam3, hits give low values 0.99 | S. cerevisiae deletion strains, locus YOR136W, strain idh2, hits give low values 0.982 | S. cerevisiae deletion strains, locus YOR144C, strain elg1, hits give low values 0.988 | S. cerevisiae deletion strains, locus YOR184W, strain ser1, hits give low values 0.994 | S. cerevisiae deletion strains, locus YOR231W, strain MKK1, hits give low values 0.986 | S. cerevisiae deletion strains, locus YOR265W, strain rbl2, hits give low values 0.99 | S. cerevisiae deletion strains, locus YOR270C, strain vph1, hits give low values 0.997 | S. cerevisiae deletion strains, locus YOR290C, strain snf2, hits give low values 0.964 | S. cerevisiae deletion strains, locus YOR316C, strain cot1, hits give low values 0.988 | S. cerevisiae deletion strains, locus YPL051W, strain arl3, hits give low values 0.983 | S. cerevisiae deletion strains, locus YPL055C, strain LGE1, hits give low values 1 | S. cerevisiae deletion strains, locus YPL078C, strain atp4, hits give low values 0.975 | S. cerevisiae deletion strains, locus YPL106C, strain sse1, hits give low values 0.961 | S. cerevisiae deletion strains, locus YPL240C, strain hsp82, hits give low values 1.02 | S. cerevisiae deletion strains, locus YPL241C, strain CIN2, hits give low values 1 | S. cerevisiae deletion strains, locus YPL256C, strain CLN2, hits give low values 0.956 | S. cerevisiae deletion strains, locus YPR119W, strain clb2, hits give low values 0.991 | S. cerevisiae deletion strains, locus YPR141C, strain kar3, hits give low values 0.981 | S. cerevisiae deletion strains, locus YPR163C, strain tif3, hits give low values 0.983 | S. cerevisiae deletion strains, locus YPR167C, strain met16, hits give low values 0.984 | S. cerevisiae deletion strains, strain wtn01, hits give low values 0.964 | S. cerevisiae strains, strain wild type, hits give low values 1.01
